The sample as a whole holds a higher share of hits than the screen did.
ROC1-CUL1 inh: inhibitors of human ROC1-CUL1 ubiquitin ligase activity. P62877+Q13616. in vitro K48 di-Ub FRET, acceptor:donor ratio, 45 min. inhibition, % at 10 µM. actives 0.6% (n = 140,000); in the data active means inhibition above about 25%
Target sequence (P62877 whole entry, looked up): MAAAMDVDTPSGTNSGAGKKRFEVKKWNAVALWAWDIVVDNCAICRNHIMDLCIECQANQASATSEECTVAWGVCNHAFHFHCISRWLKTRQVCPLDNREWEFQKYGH
Target sequence (Q13616 whole entry, looked up): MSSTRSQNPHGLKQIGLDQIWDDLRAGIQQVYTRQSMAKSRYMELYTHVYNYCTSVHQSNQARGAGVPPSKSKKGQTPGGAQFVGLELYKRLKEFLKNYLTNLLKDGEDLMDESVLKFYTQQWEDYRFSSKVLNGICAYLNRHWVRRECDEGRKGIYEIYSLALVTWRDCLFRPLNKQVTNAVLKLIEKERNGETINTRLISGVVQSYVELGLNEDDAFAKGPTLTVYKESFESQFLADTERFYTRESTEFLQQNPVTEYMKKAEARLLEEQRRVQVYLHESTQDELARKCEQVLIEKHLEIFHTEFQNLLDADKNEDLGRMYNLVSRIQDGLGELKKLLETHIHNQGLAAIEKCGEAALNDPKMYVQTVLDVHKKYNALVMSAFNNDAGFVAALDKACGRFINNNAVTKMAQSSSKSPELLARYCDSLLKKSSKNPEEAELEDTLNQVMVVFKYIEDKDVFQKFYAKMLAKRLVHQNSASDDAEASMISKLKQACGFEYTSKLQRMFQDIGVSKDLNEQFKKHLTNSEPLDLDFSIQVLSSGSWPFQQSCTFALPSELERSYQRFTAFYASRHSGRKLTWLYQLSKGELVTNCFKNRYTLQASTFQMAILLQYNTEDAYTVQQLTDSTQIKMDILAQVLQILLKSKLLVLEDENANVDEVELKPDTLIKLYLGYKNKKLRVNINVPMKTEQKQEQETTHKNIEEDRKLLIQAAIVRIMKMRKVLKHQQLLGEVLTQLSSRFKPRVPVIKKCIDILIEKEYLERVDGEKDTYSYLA
The depositor's hits bear a star.

SMILES | ROC1-CUL1 inh
O=C1C(=O)c2c3ccccc3cc3cccc1c23 | -1.2
CC(Cc1cncs1)NC1CCN(c2cccc(NC(=O)CCCc3ccccc3)c2)CC1 (stereo unspecified) | 8.6
ON=C1C(=Cc2ccccc2O)N2CCC1CC2 | -4.9
CCCN1CCc2ccc(NC(=O)Cc3ccccc3F)cc2C1 | -7.6
C=CCN1C(=O)/C(=C/c2cc(C)n(-c3cccnc3)c2C)C(=O)NC1=S | 3.8
Cc1cc(/C=C2\C(=O)NC(=O)N(Cc3ccccc3)C2=O)c(C)n1-c1ccc(Cl)c(C(=O)O)c1 | 35.8*
CSc1ccccc1C(=O)C1CCCN(C2CCN(C(C)=O)CC2)C1 (stereo unspecified) | 2.6
CC(C)CCC(N(C)C)C1(c2ccc(Cl)cc2)CCC1 (stereo unspecified) | 5.2
CN1C(=O)N(C)C(=O)C(Cl)(Cl)C1=O | 32.7*
O=C1C(=O)c2cccc3cccc1c23 | 0.7
CC1=C(C(=O)c2ccccc2)C2(C(=O)Nc3ccc(Br)cc32)C(C(=O)OCc2ccccc2)C(=N)O1 (stereo unspecified) | 0.9
O=C1NC(=S)N(c2cccc(F)c2)C(=O)/C1=C/c1ccc(Br)o1 | 93.8*
Cc1ccc(NC(=O)N2CCN(c3cccc(C(F)(F)F)c3)CC2)cc1 | 1.0
C=CCN1C(=O)/C(=C/c2ccc(Br)s2)C(=O)NC1=S | 1.2
N#CC(C#N)=Cc1ccc([N+](=O)[O-])s1 | 27.0*
COn1cc([N+](=O)[O-])cc([N+](=O)[O-])c1=O | 9.3
CN(C)C(=O)Oc1cccc(OCc2c[n+]3ccccc3n2C)c1 | 12.8
O=C1NC(=O)N(Cc2ccc(F)cc2)C(=O)/C1=C\c1ccoc1 | 75.8*
CN(C)C(=O)Oc1ccc2ccccc2c1 | 5.4
O=C1NC(=O)N(c2ccccc2)C(=O)/C1=C\c1ccccc1 | -10.0
CCOc1ccc(N2C(=O)/C(=C/c3cc(C)n(-c4ccc(S(N)(=O)=O)cc4)c3C)C(=O)NC2=S)cc1 | 27.6*
O=C1Nc2ccccc2/C1=C/c1nc2ccccc2c(=O)n1-c1ccccn1 | -2.0
COc1cc(OC)c(OC)cc1CNCCc1ccc(Cl)cc1Cl | -2.8
COc1cccc(C(=O)C2CCCN(CCCn3cccn3)C2)c1 (stereo unspecified) | 1.9
O=C(Cc1ccc(F)cc1)N1CCN(Cc2ccco2)CC1 | 5.5
SMILES | ROC1-CUL1 inh
O=C1C(=O)c2ccccc2-c2ccccc21 | 98.0*
O=C(CN1CCN(c2cccc(Cl)c2)CC1)Nc1ccc(Cl)cc1C(=O)c1ccccc1 | 0.9
Oc1ccc(Br)cc1Br | -9.1
CCN1C(=O)CC2(CN3CCC2CC3)C1=O (stereo unspecified) | 3.6
O=C(NCC1CC1)c1cn(C2CCCCC2)nn1 | -4.0
COC(=O)[C@H]1[C@@H]2c3ccccc3-c3ccccc3[C@@H]2[C@H](C(=O)OC)N1c1ccc(OC)cc1 | 1.4
Cc1n[nH]c(C)c1CC(C)NCC1CCN(c2cnn(C)c(=O)c2)CC1 (stereo unspecified) | -2.2
COCCNC(=O)c1cn(CCC(C)C)cc(C(=O)N[C@H](C)c2ccc(OC)cc2)c1=O | 3.5
COC(=O)OCC12CCC(O1)C1(C)C(=O)OCC21 (stereo unspecified) | 56.0*
CCOC(=O)C1=C(C)NC2(C)CC1c1ccccc1O2 (stereo unspecified) | 2.4
COc1cccc(-n2c(/C=C/c3ccc(Br)cc3)nc3ccccc3c2=O)c1 | 0.5
O=C1NC(=S)NC(=O)C1=Cc1ccccc1OCc1ccc(C(=O)O)cc1 | -9.6
N#Cc1cnn2c(C(F)(F)F)cc(-c3ccc(Cl)cc3)nc12 | 4.7
Cn1c(=O)[nH]c(=O)c2c1nc(SCCCl)n2Cc1ccccc1Cl | -11.5
CC(=O)OC1CC2c3ccccc3OC12C(C)=O (stereo unspecified) | 3.1
N#CC(C#N)=Cc1csc2ccccc12 | -14.5
O=C1Nc2ccc(Br)cc2/C1=C/c1nc2ccccc2c(=O)n1-c1ccccc1Cl | 6.3
CN1CCOC(C(O)C(Cl)(Cl)Cl)C1=O (stereo unspecified) | -4.9
CCc1cc2c(s1)-n1c(C)nnc1CN=C2c1ccccc1 | -9.5
c1ccc(C(c2ccccc2)[N+]23CCN(CC2)CC3)cc1 | -10.4
Cc1ncc2c(c1-c1noc(-c3cccnc3)n1)CCN(c1ncccn1)C2 | 1.5
COc1ccc(C=C2C(=O)NC(=S)NC2=O)c(OC)c1 | -2.4
Cc1cc(/C=C2\C(=O)NC(=S)N(c3cccc(Cl)c3)C2=O)c(C)n1-c1cc(C(=O)O)cc(C(=O)O)c1 | 55.4*
Cc1cc(C)c(C)c(OCC#CCN2CCOCC2)c1 | 4.9
COc1ccc(N2C(=O)/C(=C/c3cc(C)n(-c4ccc(C(=O)O)cc4C)c3C)C(=O)NC2=S)c(OC)c1 | 36.7*
